Compound activity from PubChem BioAssay.
Sampled rows, rich in hits. Any-hit rate of the full collection: about 2.4%.
Cruzain inh Det = blocks cruzain activity in presence of Triton detergent | P25779 | purified cruzain, Z-FR-AMC fluorescence, 0.01% Triton | Potency, µM, most hits filed as inhibitors | hit rate 0.43% among 200,000 | AID 1478; further: nearly all actives have a fitted effect of over 40% in size
Target sequence (P25779 123-467 limits assumed): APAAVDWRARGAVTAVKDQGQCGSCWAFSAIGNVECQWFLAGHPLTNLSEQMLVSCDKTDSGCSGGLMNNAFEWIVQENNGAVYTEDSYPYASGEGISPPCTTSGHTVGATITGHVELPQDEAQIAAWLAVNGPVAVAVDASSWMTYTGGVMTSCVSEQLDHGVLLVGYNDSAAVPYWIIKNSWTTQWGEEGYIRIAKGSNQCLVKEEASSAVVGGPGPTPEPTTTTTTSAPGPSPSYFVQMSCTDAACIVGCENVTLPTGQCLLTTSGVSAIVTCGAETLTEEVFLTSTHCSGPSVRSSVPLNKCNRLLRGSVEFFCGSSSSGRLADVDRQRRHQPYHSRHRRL
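Cruzain (1.5 nM) preincubated 15 min at RT with compound in 100 mM sodium acetate pH 5.5, 5 mM DTT, 0.01% Triton X-100. Reaction started with 2 uM Z-FR-AMC; AMC fluorescence (ex 360/em 450 nm) change over 60 s gave rate.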
Cruzain inh noDet = cruzain (T. cruzi) inhibition without detergent; P25779; purified cruzain, Z-FR-AMC fluorescence, no detergent; Potency, µM, most hits filed as inhibitors; hit rate 2.3% among 200,000; AID 1476; further: nearly all actives have a fitted effect of over 40% in size
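Detergent-free condition (0.00005% Triton X-100) in acetate buffer pH 5.5 with DTT. 1.5 nM enzyme and compound were pre-mixed 15 min, then 2 uM Z-FR-AMC substrate added; reaction progress from fluorescence change between first and third reads (60 s).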
A number is an active result; - = inactive; ? = inconclusive. The call rests on the fitted dose curve; in most records, active means well fitted curve in the direction sought with a large enough effect; inconclusive means small, poorly fitted or top-dose-only effect, or another doubt; inactive means no such curve, though single readings can be large; an effect the other way counts as inactive or inconclusive.

SMILES | Cruzain inh Det | Cruzain inh noDet
Cc1ccc(-c2nnc(SCC(=O)Nc3sc(C)c(C)c3C#N)n2C)cc1 | - | ?
Cc1ccc2cc(/C=N/NC(=O)[C@H](C)NC(=O)OC(C)(C)C)c(Cl)nc2c1 | - | -
O=C(COC(=O)[C@H](Cc1ccccc1)NC(=O)c1cccs1)Nc1c(Cl)cccc1Cl | 16µM | 25µM
CNC(=S)N/N=C/c1cn(CCOc2cccc(OC)c2)c2ccccc12 | - | 25µM
Cc1onc(-c2ccccc2Cl)c1C(=O)Nc1ccc2c(c1)OCO2 | - | -
CC(Nc1oc(-c2ccc(COc3ccccc3)o2)nc1C#N)c1ccccc1 (configuration not stated) | - | 20µM
CCOc1cc(/C=N/NC(=O)C(C)Sc2ccccn2)ccc1O (configuration not stated) | - | -
Cc1cc(C)cc(N2C(=O)N(Cc3cccc(F)c3)c3ccccc3S2(=O)=O)c1 | - | ?
Cc1ccc(S(=O)(=O)CCC(=O)OCc2ccc(Cl)cc2)cc1 | - | -
CCN(CC)CCSc1nnc2c3cc(F)ccc3n(CC)c2n1 | 25µM | 25µM
Cc1cc(/C=C2/C(=N)N3C(c4ccccc4)=CSC3=NC2=O)c(C)n1-c1ccccc1 | - | 4µM
O=C1NC(=O)c2c1c1c3ccccc3[nH]c1c1[nH]c3ccccc3c21 | - | 8.91µM
COc1ccc(-c2csc(NC(=O)c3cccc(S(=O)(=O)N4CCN(C)CC4)c3)n2)cc1 | - | -
C/C(=N/NC(N)=S)c1ccccc1[N+](=O)[O-] | 16µM | 13µM
COc1ccc(C2C(=O)N(C3CCC(C)CC3)CC(=O)N2C2CCCCC2)cc1OC (configuration not stated) | - | -
COc1ccc(/C=N/Nc2nnc(-c3ncc[nH]3)c3ccccc23)cc1 | - | -
COc1ccc(-c2cc(C3CC3)nc3sc(C#N)c(N)c23)cc1 | - | -
O=C1c2cccnc2-c2ncccc21 | - | -
CC(C)(C)c1ccc(C(=O)NCC(=O)OCC(=O)c2ccc3c(c2)-c2ccccc2C3)cc1 | - | 25µM
O=C(Nc1ccc(Br)cc1)c1ccc(N2C(=O)C3CC=C(Cl)CC3C2=O)cc1 (configuration not stated) | - | 20µM
COc1ccc(Cl)cc1Nc1nc(-c2sc(NC(=O)c3ccccc3)nc2C)cs1 | - | 6.3µM
CC(C)Oc1ccccc1/C=N/NC(=O)c1ccc(F)cc1 | - | -
c1ccc2[nH]c(CSc3nc4ccccc4o3)nc2c1 | - | 13µM
CCn1c(CC(=O)Nc2ccc(C)c(Cl)c2)nnc1SCC(=O)Nc1nc(C)cs1 | - | ?
Cc1cccc(NC(=S)NC(=O)c2cc(-c3ccccc3)nc3ccccc23)c1 | - | 20µM
SMILES | Cruzain inh Det | Cruzain inh noDet
Cc1ccc(S(=O)(=O)c2nc(C)oc2NCc2ccccc2)cc1 | 20µM | 20µM
Cc1ccc(NC(=O)CCc2c(C)nc3cc(-c4ccccc4)nn3c2C)cc1F | - | -
Cc1ccc(CNC(=O)CN2C(=O)CC(c3ccc(C)c(C)c3)=Nc3ccccc32)cc1 | - | -
COc1ccc(-n2nc(C(=O)N3CCCC(C)C3)c3c4ccccc4n(C)c3c2=O)cc1Cl (configuration not stated) | - | -
COc1ccc(C(=O)COC(=O)c2cccc(NC(=O)c3ccc(OC)c(OC)c3)c2)cc1 | - | ?
COc1ccc(Cn2ccc3nc(C)c(C(=O)Nc4ccc(OC)cc4OC)cc3c2=O)cc1 | - | -
O=C(NCc1ccccc1Cl)c1cc2c(s1)-c1ccc(Cl)cc1SC2 | - | 10µM
COc1ccc2c3c(ccc2c1)N[C@H](C(=O)O)CC3 | - | -
O=C(COC(=O)c1cc([N+](=O)[O-])ccc1NCc1ccccc1)NCc1ccccc1Cl | - | -
CCOc1ccc(NC(=O)CSc2nc3c(c(=O)[nH]2)CCCC3)cc1 | - | -
Cc1cc(C=O)c(C)n1-c1sc2c(c1C(=O)O)CCCC2 | - | -
CCCOc1ccc(C2CC(=O)Nc3c2c(C)nn3-c2nncc(-c3cccc(OC)c3)n2)cc1OC (configuration not stated) | - | -
COc1ccccc1CNC(=O)CCCCn1c(=O)c2ccccc2n(Cc2c(C)cc(C)cc2C)c1=O | - | -
CC1CCCCN1CCCNC(=O)c1ccc2c(c1)sc1nc(-c3ccc(F)cc3)cn12 (configuration not stated) | - | -
Cc1ccc(CNC(=O)c2cc3c(s2)-c2ccccc2SC3)cc1 | - | ?
O=C(NCc1ccc(Cl)cc1)c1cc2ccccc2o1 | - | -
O=C(CNc1ccc2c(c1)OCO2)N/N=C\c1cn(Cc2ccc(F)cc2)c2ccccc12 | - | ?
Cc1ccccc1N=Nc1ccc(O)c2ncccc12 | - | 20µM
